The target of experiment [1] is T1, Inhibitor of nuclear factor kappa-B kinase subunit epsilon (Homo sapiens) (UniProt Q14164).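 Further: reported values are averaged percent inhibition figures against human IKKε.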
T1 sequence (whole entry): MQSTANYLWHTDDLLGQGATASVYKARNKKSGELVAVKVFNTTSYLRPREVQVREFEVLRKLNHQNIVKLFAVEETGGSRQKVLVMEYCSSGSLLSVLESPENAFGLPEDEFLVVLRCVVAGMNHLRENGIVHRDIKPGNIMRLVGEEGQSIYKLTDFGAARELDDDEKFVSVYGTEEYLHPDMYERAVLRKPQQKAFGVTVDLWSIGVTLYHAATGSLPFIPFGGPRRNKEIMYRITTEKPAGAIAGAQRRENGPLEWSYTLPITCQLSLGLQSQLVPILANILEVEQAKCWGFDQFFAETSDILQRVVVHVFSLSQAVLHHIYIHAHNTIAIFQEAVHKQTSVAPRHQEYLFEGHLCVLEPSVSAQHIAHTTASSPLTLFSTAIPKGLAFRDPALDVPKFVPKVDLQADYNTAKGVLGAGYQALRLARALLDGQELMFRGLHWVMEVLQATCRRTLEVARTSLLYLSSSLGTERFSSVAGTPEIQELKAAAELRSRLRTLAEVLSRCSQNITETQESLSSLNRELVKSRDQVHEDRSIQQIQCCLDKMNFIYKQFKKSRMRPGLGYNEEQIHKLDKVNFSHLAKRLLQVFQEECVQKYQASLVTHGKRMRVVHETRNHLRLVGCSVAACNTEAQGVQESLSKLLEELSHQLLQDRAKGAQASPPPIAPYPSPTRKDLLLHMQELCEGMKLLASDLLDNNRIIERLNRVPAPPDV
The note with it: at 1 µM.

The target in experiment [2] is T2, Serine/threonine-protein kinase Nek1 (Homo sapiens) (UniProt Q96PY6).
T2 sequence (whole entry): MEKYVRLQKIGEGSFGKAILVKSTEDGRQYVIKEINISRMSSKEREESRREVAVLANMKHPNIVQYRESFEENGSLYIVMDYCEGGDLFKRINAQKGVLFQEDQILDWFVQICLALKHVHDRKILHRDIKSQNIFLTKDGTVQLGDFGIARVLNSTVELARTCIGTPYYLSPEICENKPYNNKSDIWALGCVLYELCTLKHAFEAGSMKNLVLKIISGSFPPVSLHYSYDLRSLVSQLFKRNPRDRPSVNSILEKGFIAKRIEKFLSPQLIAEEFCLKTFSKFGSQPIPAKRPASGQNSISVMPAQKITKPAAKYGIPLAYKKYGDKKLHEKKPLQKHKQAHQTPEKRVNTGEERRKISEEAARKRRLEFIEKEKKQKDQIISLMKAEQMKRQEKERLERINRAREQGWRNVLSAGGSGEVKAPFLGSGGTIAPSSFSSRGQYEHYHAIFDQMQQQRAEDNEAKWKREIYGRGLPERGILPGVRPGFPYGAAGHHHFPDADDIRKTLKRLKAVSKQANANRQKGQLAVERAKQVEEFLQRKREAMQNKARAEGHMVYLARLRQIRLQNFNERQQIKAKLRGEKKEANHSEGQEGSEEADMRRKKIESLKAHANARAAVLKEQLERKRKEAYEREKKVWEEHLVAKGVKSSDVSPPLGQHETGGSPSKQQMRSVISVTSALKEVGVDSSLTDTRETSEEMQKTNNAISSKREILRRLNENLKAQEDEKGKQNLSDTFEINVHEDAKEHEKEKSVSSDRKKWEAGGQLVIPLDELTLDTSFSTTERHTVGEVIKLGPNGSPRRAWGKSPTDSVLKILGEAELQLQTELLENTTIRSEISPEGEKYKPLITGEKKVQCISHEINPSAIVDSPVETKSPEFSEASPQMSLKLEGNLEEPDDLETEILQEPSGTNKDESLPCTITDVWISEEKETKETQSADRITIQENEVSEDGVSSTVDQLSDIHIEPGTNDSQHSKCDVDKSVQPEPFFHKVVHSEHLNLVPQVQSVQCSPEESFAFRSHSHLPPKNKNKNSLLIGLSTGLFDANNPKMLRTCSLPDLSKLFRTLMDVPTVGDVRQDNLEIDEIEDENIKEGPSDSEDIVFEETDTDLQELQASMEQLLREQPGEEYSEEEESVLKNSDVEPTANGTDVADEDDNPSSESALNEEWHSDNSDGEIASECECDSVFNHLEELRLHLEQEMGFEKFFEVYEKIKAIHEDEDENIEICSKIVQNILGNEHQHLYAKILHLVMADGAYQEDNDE
The note with it: at 0.1 µM.

The target in experiment [3] is T2, Serine/threonine-protein kinase Nek1 (Homo sapiens). The conditions noted are these: at 1 µM.
Experiment [4] deals with T3, Serine/threonine-protein kinase Nek2 (Homo sapiens) (UniProt P51955).
T3 sequence (whole entry): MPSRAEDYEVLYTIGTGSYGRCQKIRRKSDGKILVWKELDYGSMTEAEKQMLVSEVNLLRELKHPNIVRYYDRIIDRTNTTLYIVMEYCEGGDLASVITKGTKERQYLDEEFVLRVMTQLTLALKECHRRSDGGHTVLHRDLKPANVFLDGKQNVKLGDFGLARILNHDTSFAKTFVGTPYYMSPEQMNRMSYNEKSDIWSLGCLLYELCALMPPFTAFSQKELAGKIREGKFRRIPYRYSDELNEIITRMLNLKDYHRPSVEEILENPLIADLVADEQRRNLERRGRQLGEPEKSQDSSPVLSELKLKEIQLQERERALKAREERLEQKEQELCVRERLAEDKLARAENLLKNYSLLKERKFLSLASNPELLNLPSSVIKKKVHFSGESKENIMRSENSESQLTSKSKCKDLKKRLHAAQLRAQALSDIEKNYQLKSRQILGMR
The conditions noted are these: at 0.1 µM.

Experiment [5] deals with T3, Serine/threonine-protein kinase Nek2 (Homo sapiens). The note with it: at 1 µM.
The target of experiment [6] is Serine/threonine-protein kinase Nek6 (Homo sapiens) (UniProt Q9HC98). The note with it: at 0.1 µM.
Experiment [7] shares this target. The note with it: at 1 µM.
Experiment [8] addresses Serine/threonine-protein kinase Nek7 (Homo sapiens) (UniProt Q8TDX7). The conditions noted are these: at 0.1 µM.
For experiment [9] the target is unchanged. The conditions noted are these: at 1 µM.
The target in experiment [10] is T4, Serine/threonine-protein kinase Nek9 (Homo sapiens) (UniProt Q8TD19).
T4 sequence (whole entry): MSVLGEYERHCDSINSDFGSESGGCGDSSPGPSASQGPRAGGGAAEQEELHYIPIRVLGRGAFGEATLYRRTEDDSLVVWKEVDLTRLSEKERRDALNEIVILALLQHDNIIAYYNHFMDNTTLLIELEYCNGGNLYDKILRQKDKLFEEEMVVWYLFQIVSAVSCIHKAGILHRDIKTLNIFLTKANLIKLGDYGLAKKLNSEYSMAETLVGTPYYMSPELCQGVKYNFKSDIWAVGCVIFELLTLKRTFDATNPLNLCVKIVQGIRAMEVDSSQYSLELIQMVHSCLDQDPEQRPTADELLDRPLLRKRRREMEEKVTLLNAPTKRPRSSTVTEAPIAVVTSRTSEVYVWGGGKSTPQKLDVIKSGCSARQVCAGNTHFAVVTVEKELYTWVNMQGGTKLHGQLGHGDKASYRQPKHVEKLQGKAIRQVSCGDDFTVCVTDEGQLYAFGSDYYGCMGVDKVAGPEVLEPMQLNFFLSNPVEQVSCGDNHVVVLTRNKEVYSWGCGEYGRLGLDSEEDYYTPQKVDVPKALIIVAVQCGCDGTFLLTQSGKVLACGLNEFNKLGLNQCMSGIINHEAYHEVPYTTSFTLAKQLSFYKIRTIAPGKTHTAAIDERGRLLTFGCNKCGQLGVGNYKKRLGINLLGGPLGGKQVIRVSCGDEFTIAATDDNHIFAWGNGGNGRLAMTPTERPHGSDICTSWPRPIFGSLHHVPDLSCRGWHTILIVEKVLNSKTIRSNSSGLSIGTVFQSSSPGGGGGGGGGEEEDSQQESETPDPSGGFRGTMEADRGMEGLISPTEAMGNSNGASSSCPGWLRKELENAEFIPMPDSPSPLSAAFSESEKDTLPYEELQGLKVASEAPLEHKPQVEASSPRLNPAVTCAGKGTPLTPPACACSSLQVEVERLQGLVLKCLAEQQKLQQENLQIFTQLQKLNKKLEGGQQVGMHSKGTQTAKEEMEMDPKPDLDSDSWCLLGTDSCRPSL
The note with it: at 0.1 µM.

Experiment [11] deals with T4, Serine/threonine-protein kinase Nek9 (Homo sapiens). The conditions noted are these: at 1 µM.
For experiment [12], the target named is Serine/threonine-protein kinase PLK1 (Homo sapiens) (UniProt P53350). The note with it: at 0.1 µM.
Experiment [13] shares this target. The conditions noted are these: at 1 µM.
Experiment [14] addresses T5, Dual specificity protein kinase TTK (Homo sapiens) (UniProt P33981).
T5 sequence (whole entry): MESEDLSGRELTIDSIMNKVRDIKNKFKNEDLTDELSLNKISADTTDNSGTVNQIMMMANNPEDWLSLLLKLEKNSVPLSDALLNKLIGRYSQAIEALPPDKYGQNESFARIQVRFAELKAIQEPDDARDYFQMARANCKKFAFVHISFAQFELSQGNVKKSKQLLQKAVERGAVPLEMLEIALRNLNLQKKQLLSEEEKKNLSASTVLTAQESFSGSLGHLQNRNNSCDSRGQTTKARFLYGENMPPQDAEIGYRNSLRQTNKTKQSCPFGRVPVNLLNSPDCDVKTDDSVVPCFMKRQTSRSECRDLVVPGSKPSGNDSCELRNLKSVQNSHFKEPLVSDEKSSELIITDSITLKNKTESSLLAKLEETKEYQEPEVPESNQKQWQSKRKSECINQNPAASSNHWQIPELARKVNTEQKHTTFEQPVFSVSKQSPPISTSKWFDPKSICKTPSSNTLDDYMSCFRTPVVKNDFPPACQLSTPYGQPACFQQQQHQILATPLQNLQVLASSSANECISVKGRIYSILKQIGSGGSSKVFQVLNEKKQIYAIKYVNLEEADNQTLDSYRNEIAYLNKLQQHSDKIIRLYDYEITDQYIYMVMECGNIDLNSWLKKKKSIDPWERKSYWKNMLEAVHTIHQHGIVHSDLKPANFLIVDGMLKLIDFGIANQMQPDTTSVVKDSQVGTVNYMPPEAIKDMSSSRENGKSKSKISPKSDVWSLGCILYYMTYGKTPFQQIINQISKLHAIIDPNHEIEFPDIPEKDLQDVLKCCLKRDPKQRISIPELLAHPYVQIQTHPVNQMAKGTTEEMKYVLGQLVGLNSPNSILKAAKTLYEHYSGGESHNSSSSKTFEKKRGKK
The conditions noted are these: at 0.1 µM.

The subject of experiment [15] is T6, Receptor-type tyrosine-protein kinase FLT3 (Homo sapiens), P36888 [D835Y].
T6 sequence (whole entry): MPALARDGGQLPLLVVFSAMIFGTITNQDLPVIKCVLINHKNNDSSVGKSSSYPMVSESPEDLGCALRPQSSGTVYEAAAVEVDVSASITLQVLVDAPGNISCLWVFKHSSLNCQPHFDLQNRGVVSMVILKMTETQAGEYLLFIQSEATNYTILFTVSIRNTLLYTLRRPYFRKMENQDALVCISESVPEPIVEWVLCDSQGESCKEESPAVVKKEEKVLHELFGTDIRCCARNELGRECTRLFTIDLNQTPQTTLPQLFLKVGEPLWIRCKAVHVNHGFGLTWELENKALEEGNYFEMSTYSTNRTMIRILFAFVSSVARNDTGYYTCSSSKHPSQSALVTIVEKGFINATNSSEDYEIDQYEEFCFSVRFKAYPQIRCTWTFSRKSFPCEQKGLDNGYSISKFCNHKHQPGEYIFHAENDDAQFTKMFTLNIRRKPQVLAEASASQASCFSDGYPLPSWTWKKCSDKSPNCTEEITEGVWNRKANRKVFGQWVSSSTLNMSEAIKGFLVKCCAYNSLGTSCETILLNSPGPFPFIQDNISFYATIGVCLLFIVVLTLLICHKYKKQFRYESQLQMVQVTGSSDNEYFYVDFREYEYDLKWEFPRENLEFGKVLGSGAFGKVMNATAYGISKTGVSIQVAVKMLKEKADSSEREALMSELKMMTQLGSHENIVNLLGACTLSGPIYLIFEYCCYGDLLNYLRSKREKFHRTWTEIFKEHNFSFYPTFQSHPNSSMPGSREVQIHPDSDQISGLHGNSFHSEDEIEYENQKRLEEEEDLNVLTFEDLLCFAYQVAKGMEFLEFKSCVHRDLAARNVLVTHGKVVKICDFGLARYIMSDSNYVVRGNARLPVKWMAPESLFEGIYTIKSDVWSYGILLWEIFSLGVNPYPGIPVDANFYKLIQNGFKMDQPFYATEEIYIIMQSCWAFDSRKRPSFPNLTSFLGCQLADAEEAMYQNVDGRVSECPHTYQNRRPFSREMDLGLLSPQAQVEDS
The note with it: at 1 µM.

Experiment [16] deals with Vascular endothelial growth factor receptor 3 (Homo sapiens) (UniProt P35916). The conditions noted are these: at 0.1 µM.
Experiment [17] has the same target. The conditions noted are these: at 1 µM.
Experiment [18] deals with Macrophage colony-stimulating factor 1 receptor (Homo sapiens) (UniProt P07333). The note with it: at 0.1 µM.
For experiment [19] the target is unchanged. The note with it: at 1 µM.
In experiment [20] the target is Tyrosine-protein kinase Fyn (Homo sapiens) (UniProt P06241). The conditions noted are these: at 0.1 µM.
Sequence of Tyrosine-protein kinase Fyn (Homo sapiens) (P06241 2-537 limits assumed): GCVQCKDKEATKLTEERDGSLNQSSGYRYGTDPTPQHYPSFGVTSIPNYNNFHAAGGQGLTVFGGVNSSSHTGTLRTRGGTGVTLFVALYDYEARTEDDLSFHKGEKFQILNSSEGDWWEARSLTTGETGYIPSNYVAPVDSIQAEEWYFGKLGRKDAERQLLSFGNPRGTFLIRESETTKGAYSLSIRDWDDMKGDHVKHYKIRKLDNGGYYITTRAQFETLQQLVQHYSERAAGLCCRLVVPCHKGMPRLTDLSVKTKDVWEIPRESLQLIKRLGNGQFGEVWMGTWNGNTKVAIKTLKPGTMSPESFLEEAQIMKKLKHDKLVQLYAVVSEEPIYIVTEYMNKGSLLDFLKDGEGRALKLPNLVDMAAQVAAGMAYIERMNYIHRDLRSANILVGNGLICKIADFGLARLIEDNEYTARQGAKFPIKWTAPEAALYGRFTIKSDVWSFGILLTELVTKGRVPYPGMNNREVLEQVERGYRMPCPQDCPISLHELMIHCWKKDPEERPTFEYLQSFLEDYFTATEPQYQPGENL

Sequence of Macrophage colony-stimulating factor 1 receptor (Homo sapiens) (P07333 whole entry): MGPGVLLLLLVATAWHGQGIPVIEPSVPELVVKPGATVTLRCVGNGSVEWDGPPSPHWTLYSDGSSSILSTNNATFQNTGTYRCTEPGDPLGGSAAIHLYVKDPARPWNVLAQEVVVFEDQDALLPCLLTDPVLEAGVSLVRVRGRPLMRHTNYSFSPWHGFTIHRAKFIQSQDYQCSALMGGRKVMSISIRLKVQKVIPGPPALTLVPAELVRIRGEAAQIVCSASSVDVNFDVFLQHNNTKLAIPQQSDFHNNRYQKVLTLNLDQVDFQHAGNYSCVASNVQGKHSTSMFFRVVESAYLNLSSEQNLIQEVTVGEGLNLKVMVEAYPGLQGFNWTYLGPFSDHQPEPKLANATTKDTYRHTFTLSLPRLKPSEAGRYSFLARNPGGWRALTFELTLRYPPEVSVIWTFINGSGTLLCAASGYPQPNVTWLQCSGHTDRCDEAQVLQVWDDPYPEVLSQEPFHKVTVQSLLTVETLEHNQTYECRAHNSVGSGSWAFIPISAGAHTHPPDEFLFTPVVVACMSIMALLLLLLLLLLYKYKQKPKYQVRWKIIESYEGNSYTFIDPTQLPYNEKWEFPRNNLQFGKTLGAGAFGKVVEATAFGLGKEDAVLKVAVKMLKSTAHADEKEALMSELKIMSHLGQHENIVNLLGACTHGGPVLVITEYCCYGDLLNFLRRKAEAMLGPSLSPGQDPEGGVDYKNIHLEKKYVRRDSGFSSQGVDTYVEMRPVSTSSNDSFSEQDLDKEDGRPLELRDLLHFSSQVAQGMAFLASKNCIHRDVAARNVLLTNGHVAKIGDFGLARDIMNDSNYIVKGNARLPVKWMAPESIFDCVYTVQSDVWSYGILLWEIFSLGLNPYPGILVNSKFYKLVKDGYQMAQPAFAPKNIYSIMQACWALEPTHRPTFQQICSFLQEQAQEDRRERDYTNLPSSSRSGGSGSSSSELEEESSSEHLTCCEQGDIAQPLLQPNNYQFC
Sequence of Serine/threonine-protein kinase Nek6 (Homo sapiens) (Q9HC98 whole entry): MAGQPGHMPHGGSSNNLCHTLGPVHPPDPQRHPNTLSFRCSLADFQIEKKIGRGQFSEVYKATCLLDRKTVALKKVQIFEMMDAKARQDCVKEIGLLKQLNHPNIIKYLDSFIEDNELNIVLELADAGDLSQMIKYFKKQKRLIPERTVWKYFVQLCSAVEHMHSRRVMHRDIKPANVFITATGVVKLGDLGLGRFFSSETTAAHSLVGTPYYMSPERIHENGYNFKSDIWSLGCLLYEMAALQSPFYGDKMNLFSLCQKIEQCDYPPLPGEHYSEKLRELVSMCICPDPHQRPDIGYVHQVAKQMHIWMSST
Sequence of Vascular endothelial growth factor receptor 3 (Homo sapiens) (P35916 whole entry): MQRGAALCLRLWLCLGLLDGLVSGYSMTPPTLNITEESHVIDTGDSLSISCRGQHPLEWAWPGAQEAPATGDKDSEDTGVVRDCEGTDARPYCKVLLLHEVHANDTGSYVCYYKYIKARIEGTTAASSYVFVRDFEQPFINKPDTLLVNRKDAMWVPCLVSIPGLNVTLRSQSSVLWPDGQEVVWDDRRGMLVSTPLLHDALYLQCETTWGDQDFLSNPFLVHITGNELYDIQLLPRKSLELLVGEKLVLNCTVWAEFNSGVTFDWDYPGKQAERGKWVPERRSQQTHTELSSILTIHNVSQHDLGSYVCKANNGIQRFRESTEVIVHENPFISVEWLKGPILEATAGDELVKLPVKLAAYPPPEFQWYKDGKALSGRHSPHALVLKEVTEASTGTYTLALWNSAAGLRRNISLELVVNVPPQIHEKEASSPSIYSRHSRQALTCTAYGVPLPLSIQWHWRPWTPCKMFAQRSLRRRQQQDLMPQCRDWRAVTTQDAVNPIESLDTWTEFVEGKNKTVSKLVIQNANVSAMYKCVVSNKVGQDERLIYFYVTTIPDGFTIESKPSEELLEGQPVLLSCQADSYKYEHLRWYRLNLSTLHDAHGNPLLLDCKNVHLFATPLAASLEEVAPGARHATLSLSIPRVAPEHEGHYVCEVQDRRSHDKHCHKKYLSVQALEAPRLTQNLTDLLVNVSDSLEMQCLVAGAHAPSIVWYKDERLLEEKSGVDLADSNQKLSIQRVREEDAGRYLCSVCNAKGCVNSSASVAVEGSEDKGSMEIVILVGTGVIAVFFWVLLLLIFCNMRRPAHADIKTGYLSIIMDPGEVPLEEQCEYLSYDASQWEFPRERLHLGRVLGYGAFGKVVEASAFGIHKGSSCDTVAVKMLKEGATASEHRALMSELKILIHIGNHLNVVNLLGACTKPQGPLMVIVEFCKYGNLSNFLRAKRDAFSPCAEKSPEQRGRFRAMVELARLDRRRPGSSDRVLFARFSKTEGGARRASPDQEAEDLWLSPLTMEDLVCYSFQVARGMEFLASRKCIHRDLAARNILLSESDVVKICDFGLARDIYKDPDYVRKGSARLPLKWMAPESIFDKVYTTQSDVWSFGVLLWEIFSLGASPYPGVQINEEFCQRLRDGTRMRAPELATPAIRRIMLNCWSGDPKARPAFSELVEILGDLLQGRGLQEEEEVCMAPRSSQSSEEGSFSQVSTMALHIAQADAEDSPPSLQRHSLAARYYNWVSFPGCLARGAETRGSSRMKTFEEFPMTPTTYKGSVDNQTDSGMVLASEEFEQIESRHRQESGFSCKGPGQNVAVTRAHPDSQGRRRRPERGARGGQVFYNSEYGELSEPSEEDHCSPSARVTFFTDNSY
Sequence of Serine/threonine-protein kinase PLK1 (Homo sapiens) (P53350 whole entry): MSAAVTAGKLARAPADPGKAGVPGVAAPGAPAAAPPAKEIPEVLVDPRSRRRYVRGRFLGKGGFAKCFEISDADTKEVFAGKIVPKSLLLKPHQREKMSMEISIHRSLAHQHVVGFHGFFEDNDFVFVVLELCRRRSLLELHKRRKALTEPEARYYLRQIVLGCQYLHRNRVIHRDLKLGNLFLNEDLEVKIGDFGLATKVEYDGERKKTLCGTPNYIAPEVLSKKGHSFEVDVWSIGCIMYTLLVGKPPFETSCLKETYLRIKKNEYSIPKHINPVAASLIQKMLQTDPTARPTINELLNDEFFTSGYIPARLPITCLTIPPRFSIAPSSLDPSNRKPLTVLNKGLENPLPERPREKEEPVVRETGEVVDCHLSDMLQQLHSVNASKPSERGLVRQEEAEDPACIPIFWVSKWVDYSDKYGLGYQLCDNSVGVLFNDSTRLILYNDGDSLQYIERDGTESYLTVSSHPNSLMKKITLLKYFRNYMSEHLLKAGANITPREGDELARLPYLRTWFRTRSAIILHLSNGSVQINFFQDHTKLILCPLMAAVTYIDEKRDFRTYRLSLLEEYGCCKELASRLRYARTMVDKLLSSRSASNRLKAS
Sequence of Serine/threonine-protein kinase Nek7 (Homo sapiens) (Q8TDX7 whole entry, looked up): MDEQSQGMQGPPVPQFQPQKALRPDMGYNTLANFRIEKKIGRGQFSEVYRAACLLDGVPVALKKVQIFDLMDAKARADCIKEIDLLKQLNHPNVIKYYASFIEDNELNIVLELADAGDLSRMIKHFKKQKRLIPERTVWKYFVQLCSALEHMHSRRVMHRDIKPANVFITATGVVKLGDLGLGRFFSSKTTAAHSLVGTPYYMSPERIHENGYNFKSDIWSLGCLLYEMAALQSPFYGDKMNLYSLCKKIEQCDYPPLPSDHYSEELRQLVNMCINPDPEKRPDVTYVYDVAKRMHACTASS

Broadly, the inhibition is the relative decrease from the control value, in per cent. Consider `CS(=O)(=O)Nc1ccc(-c2ccc3c(NC(=O)C4CC4)n[nH]c3c2)cc1`, for which the inhibition in experiment [1] was 2.67%; in experiment [2] it was 1.54%; in experiment [3], -3.13%; in [4], 4.81%; in experiment [5] it was 3.7%; in [6], 1.17%. Moreover, the inhibition in [7] was -2.29%; in experiment [8], 4.35%; in experiment [9], 2.55%; in experiment [10] it was 2.89%; in experiment [11], -0.22%; in [12], 4.12%. Also, the inhibition in experiment [13] was 4.87%; in experiment [14], 7.49%; in experiment [15] it was 3.86%; in experiment [16] it was -0.12%; in experiment [17], 2.39%; in experiment [18], 1.7%. Also, the inhibition in [19] was 3.16%; in experiment [20], 0.67%.
